Bioassay records as filed in PubChem BioAssay.
Shown are actives, neighbours in structure and some others; about 19% of the full set was active somewhere.
IL-1B inflam inh: qHTS for Inhibitors of Inflammasome Signaling: IL-1-beta AlphaLISA Primary Screen; THP-1 LPS/ATP IL-1B secretion, AlphaLISA, 16 h; active compounds read low; activity change, % at 57.5 µM; actives 4.7% (n = 360,000); in the data active = activity change below about -50%; inconclusive = mostly about -30% to -49%
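THP-1 cells pretreated 1 hr with compounds (up to 57.5 uM final), then stimulated with LPS (250 ng/mL final) plus ATP (1.25 mM final); secreted IL-1B measured by AlphaLISA after 16 hr, decreased signal indicating inhibition.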
HT1080 IDH1KD tx: qHTS for induction of synthetic lethality in tumor cells producing 2HG: qHTS for the HT-1080-IDH1KD cell line | HT-1080 IDH1 knockdown viability, ATP luminescence, 48 h | Potency, µM (doses to about 46.1 µM), without a hit: top-dose activity, negative = toxicity, most hits filed as cytotoxic | actives 2% (n = 360,000) | AID 686971, 2013;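 also: potency is read from the fitted curve at half-maximal effect; 0% = DMSO wells and -100% = cell-free medium wells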
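Using the IDH1-knockdown HT-1080 line run in the same batch and compound series as the NT line, viability after 48 h at 37 °C was determined by CellTiter-Glo luminescence and expressed as % activity.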
DT40 TDP1 no CPT: qHTS for Inhibitors of human tyrosyl-DNA phosphodiesterase 1 (TDP1): qHTS in cells in absence of CPT; DT40 Tdp1-/- hTDP1 cells, no CPT, ATP luminescence, 48 h; Potency, µM (doses to about 46.2 µM), inactives show top-dose activity change, negative = growth inhibition, actives largely listed as inhibitors; actives 15% (n = 420,000); also: potency is read from the fitted curve at half-maximal effect; nearly all actives have a fitted effect of over 55% in size
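Growth kinetics read by CellTiter-Glo luminescence after ≥48 hr at 37 °C. Cells: DT40 Tdp1-/- stably carrying human TDP1, 400 per well, compound exposure in the absence of CPT (DMSO vehicle).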
DT40 TDP1 CPT: qHTS for Inhibitors of human tyrosyl-DNA phosphodiesterase 1 (TDP1): qHTS in cells in presence of CPT; chicken DT40 Tdp1-/-;hTDP1 cells + 20 nM CPT, ATP luminescence, 48 h; Potency, µM (highest dose often 46.2 µM), for the others: top-dose activity change, negative = growth inhibition, most hits filed as inhibitors; actives 12% (n = 420,000); AID 686979, 2013; also: potency is read from the fitted curve at half-maximal effect; nearly all actives have a fitted effect of over 55% in size
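Cell growth measured by CellTiter-Glo luminescence after a minimum 48 h, 37 C compound exposure with 20 nM CPT in Tdp1-knockout DT40 cells stably expressing hTDP1, seeded 400/well; qHTS titration format.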
ELG1 repair inh: qHTS screen for small molecules that inhibit ELG1-dependent DNA repair in human embryonic kidney (HEK293T) cells expressing luciferase-tagged ELG1; HEK293T ELG1-luciferase reporter, luminescence, 16 h; DNA damage induced by 5-fluorouridine; Potency, µM (top dose mostly 46.1 µM), for inactives: top-dose activity change, negative = inhibition, usual class: inhibitors; actives 2.3% (n = 330,000); AID 504467, 2011; also: potency is read from the fitted curve at half-maximal effect; nearly all actives have a fitted effect of over 55% in size
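5-Fluorouridine DNA damage + compound/DMSO, 2,000 cells/well, 16 h, 37 °C/5% CO2. ONE-Glo, 30 min RT, luminescence. Readout = decrease in reporter signal.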
HT1080NT lethal: qHTS for induction of synthetic lethality in tumor cells producing 2HG: qHTS for the HT-1080-NT fibrosarcoma cell line | HT-1080-NT fibrosarcoma viability, CellTiter-Glo ATP luminescence, 48 h | Potency, µM (top dose mostly 46.1 µM), inactives show top-dose activity, negative = less viability, actives largely listed as cytotoxic | actives 1.6% (n = 360,000);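 also: NT is the 2HG producing partner of a matched IDH1 knockdown line; potency is read from the fitted curve at half-maximal effect; 0% = DMSO-treated cells and -100% = media-only wells without cells; nearly all actives have a fitted effect of over 55% in size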
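750 cells/well, RPMI + 5% FBS; 2 h settle, compound pin-transfer, 48 h at 37 degrees C. CellTiter-Glo 10 min RT, luminescence. Normalized to DMSO and media-only wells.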
Active calls of the source: *; u = inconclusive; x = no result given. Unless noted, calls follow the shape of the dose curve; as a rule, active = well fitted curve in the direction sought with a large enough effect; inconclusive = small, poorly fitted or top-dose-only effect, or another doubt; inactive = no such curve, though single readings can be large; an effect the other way counts as inactive or inconclusive. Unless noted, % is scaled to controls: 0 for no effect and ±100 for the full control effect.

SMILES	IL-1B inflam inh	HT1080 IDH1KD tx	DT40 TDP1 no CPT	DT40 TDP1 CPT	ELG1 repair inh	HT1080NT lethal
COc1ccc(Nc2nc(N)c3ccccc3n2)c(OC)c1	x	u	-34.4%	12.1%	u	-21.8%
CC(C)(C)NC(=O)COc1coc(CN2CCN(Cc3ccccc3)CC2)cc1=O	21.6	19.4%	-19.3%	16.7%	-2.8%	-1.0%
CC(=O)c1cc(-c2ccccc2)n(CC(=O)N2CCN(C3CCCC3)CC2)c1C	-14.8	-2.0%	23.1µM*	u	u	5.3%
CC1CCCN(C(=O)COC(=O)C2=COCCO2)C1 (stereo not drawn)	20.9	15.3%	1.6%	-24.4%	u	7.6%
FC(F)(F)c1ccccc1Cc1c(-c2ccc(Cl)cc2)nc2c3ccccc3ccn12	20.1	4.1%	25.9µM*	u	x	10.8%
COc1ccc(F)cc1CN1CCN(c2ncnc3scc(-c4ccccc4)c23)CC1	x	u	16.4µM*	14.6µM*	0.0%	-23.4%
C[C@H]1CN([C@@H](C)CO)C(=O)CCCn2nncc2CO[C@@H]1CN(C)S(=O)(=O)c1cn(C)cn1	0.3	10.7%	-2.8%	1.9%	x	6.0%
CCOc1cc(CNCC(C)C)cc(Cl)c1OCc1ccccc1	-51.8*	-20.0%	20.6µM*	u	u	-22.4%
Cc1ccc(C(=O)O)cc1NC1(c2ccccc2)C(=O)c2ccccc2C1=O	x	x	4.4%	2.4%	x	x
CCN1C(=O)[C@@H]2[C@@H](c3ccc(-c4ccc(OC)cc4)cc3)N3CCC[C@@]3(C(=O)OC)[C@@H]2C1=O	-3.3	0.8%	20.6µM*	u	-17.5%	1.5%
COc1ccc(NC(=O)CN2CCCN(Cc3ccc(Cl)cc3)S2(=O)=O)cc1Cl	x	x	10.3µM*	11.6µM*	x	x
Cc1ccc(Cn2c(SCc3ccc(C(=O)N4CCCCC4)cc3)nc3ccncc32)cc1	x	x	8.2µM*	18.4µM*	x	x
Cc1ccccc1-c1ccccc1CN1[C@@H](C(C)C)COCCS1(=O)=O	-14.1	-2.3%	18.4µM*	u	-4.2%	0.0%
CN(C)c1ncnc2c1ncn2[C@H]1CN(Cc2cccnc2)C[C@@H](CO)O1	0.0	10.0%	0.6%	-10.1%	x	4.2%
COC(=O)c1ccccc1S(=O)(=O)NNC(=O)Nc1ccccc1	13.6	14.8%	-14.3%	-23.2%	u	9.8%
CN(Cc1c(C(=O)N/N=C/c2cccc(Cl)c2)nnn1-c1nonc1N)c1ccccc1	0.0	-10.4%	15.1%	4.5%	10.4%	-18.0%
CCCOc1ccc(C2C3=C(Nc4nc(N)[nH]c(=O)c42)c2ccccc2C3=O)cc1 (stereo not drawn)	-54.9*	-21.1%	u	u	15.4%	-4.8%
Cc1cc(OC(F)F)ccc1NC(=O)Nc1ccc2c(c1)OCO2	-23.1	-0.5%	26.1%	-3.6%	-5.4%	-6.7%
Cc1ccc(C)c(Cn2nnc3c(=O)[nH]c(C4CCCN(C(=O)c5cccs5)C4)nc32)c1 (stereo not drawn)	-17.8	-12.1%	-18.4%	-7.9%	-27.3%	-17.5%
Cc1ccc(S(=O)(=O)N2CCC[C@H]2C(=O)NC2CCCCC2)cc1	9.8	5.5%	u	u	x	-1.5%
CN(C)CCNC(=O)c1ccc2c(c1)N(Cc1ccc(F)cc1)CCS2	-6.8	-6.8%	16.4µM*	25.9µM*	-0.9%	-19.6%
CCNc1ccc(-c2nc(-c3ccncc3)no2)cc1[N+](=O)[O-]	x	x	-13.7%	u	x	x
CCC(CC)C(=O)N(CCc1ccc(OC)cc1)Cc1nc2ccccc2c(=O)[nH]1	-53.8*	7.08µM*	20.6µM*	23.1µM*	23.1µM*	u
Cc1c(C(=O)N2CCCC2)c(S(=O)(=O)Nc2ccccc2)c(C)n1C	2.3	8.2%	29.9%	-4.4%	6.3%	11.1%
COc1ccc(NC(=O)C2(C)CCN2C)cc1OC (stereo not drawn)	22.7	24.4%	-5.1%	-8.8%	x	8.8%
SMILES	IL-1B inflam inh	HT1080 IDH1KD tx	DT40 TDP1 no CPT	DT40 TDP1 CPT	ELG1 repair inh	HT1080NT lethal
Cc1ccc(C)c(C(Nc2ccccc2)c2ccc3ccc(C)nc3c2O)c1 (stereo not drawn)	81.3	u	18.4µM*	20.6µM*	x	u
CCCc1nc2ccccc2c(=O)n1CCc1ccccc1	-3.7	-14.6%	9.2µM*	13µM*	-22.5%	-15.0%
COc1ccc(-c2nc3scc(CCNS(=O)(=O)c4cccs4)n3n2)cc1	x	x	18.4µM*	20.6µM*	x	x
COc1ccc(C(=O)N2CCC3(CCN(CC(C)C)CC3)CC2)cc1	x	x	-5.8%	-3.6%	x	x
CCOc1ccc(CNC(=O)c2ccc3nc(C(C)C)oc3c2)cc1	x	x	-14.9%	-3.7%	x	x
CC(Oc1ccccc1)C(=O)N1CCN(S(=O)(=O)c2ccc(OC(F)(F)F)cc2)CC1 (stereo not drawn)	6.4	4.7%	u	18.4µM*	x	2.1%
Cc1ccnc(NC2c3ccccc3C(=O)N2Cc2ccccc2Cl)c1 (stereo not drawn)	38.4	4.8%	25.9µM*	u	4.6%	14.6%
CN(c1ccc(C(=O)NCCSCc2c(F)cccc2Cl)cc1)S(C)(=O)=O	u	4.0%	u	u	13µM*	5.6%
Cc1sc2ncnc(N3CCC(C(=O)NNC(=O)COc4cccc(C(F)(F)F)c4)CC3)c2c1C	-4.3	-6.4%	-28.1%	u	u	-11.9%
Cc1ccc(C(NC(=O)NC(C)c2ccccc2)C(Cl)(Cl)Cl)cc1F (stereo not drawn)	-61.9*	u	-85.2%	18.4µM*	u	-27.0%
